Several values for one entry are separate records, joined by “and”; a condition that tells them apart may be missing. Identical values can stand only once. Screen size: about 5,500 compounds; about 2,000 (36%) were called active. Not shown: some 18% with an inconclusive outcome. Rule as the data show it: active = normalized growth mostly below about 0.91 (no sharp cut-off); inconclusive = no clear call, values can overlap the other calls; inactive = mostly above about 0.92. The list shows a part of the results.
Assay: chemical genetic growth profiling, strain panel (AID 1159580);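 also: tested at 20 µM; growth read once vehicle control cultures reached saturation at 30 °C; 1 = growth at the plate median or of vehicle wells; lower values mean less growth of the strain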
Settings: S. cerevisiae deletion strains, growth OD

Measured: normalized growth

NCC(=O)CCC(=O)O
inactive: locus YAL013W, strain DEP1, hits give low values 1.01 | locus YAL021C, strain ccr4, hits give low values 1 | locus YAL026C, strain drs2, hits give low values 1.01 | locus YAL030W, strain snc1, hits give low values 0.99 | locus YBL061C, strain skt5, hits give low values 0.979 | locus YBR009C, strain hhf1, hits give low values 1.03 | locus YBR021W, strain FUR4, hits give low values 1.04 | locus YBR023C, strain chs3, hits give low values 0.995 | locus YBR171W, strain sec66, hits give low values 0.962 | locus YBR229C, strain ROT2, hits give low values 1.02 | locus YBR231C, strain swc5, hits give low values 0.968 | locus YBR279W, strain paf1, hits give low values 0.997 | locus YCL011C, strain gbp2, hits give low values 1 | locus YCL016C, strain dcc1, hits give low values 0.998 | locus YCL029C, strain bik1, hits give low values 0.995 | locus YCL061C, strain MRC1, hits give low values 0.983 | locus YCL069W, strain vba3, hits give low values 0.989 | locus YCR088W, strain abp1, hits give low values 0.987 | locus YDL005C, strain med2, hits give low values 0.96 | locus YDL035C, strain GPR1, hits give low values 1.02 | locus YDL040C, strain nat1, hits give low values 0.979 | locus YDL074C, strain BRE1, hits give low values 1.02 | locus YDL101C, strain DUN1, hits give low values 1.01 | locus YDL134C, strain PPH21, hits give low values 1.01 | locus YDL185W, strain tfp1, hits give low values 0.994 | locus YDL192W, strain arf1, hits give low values 0.992 | locus YDR001C, strain nth1, hits give low values 0.997 | locus YDR069C, strain doa4, hits give low values 0.979 | locus YDR101C, strain arx1, hits give low values 0.988 | locus YDR137W, strain rgp1, hits give low values 0.979 | locus YDR150W, strain NUM1, hits give low values 1.02 | locus YDR159W, strain sac3, hits give low values 1 | locus YDR162C, strain NBP2, hits give low values 1.01 | locus YDR195W, strain ref2 0.945 | locus YDR297W, strain sur2, hits give low values 0.99 | locus YDR318W, strain mcm21, hits give low values 0.978 | locus YDR334W, strain swr1, hits give low values 0.984 | locus YDR335W, strain msn5, hits give low values 0.995 | locus YDR388W, hits give low values 0.986 | locus YDR392W, strain spt3, hits give low values 1.05 | locus YDR502C, strain sam2, hits give low values 0.995 | locus YEL003W, strain gim4, hits give low values 0.992 | locus YEL037C, strain rad23, hits give low values 0.979 | locus YEL061C, strain CIN8 (second series), hits give low values 0.99 | locus YEL061C, strain CIN8, hits give low values 1.01 | locus YER015W, strain faa2, hits give low values 0.996 | locus YER016W, strain bim1, hits give low values 1.01 | locus YER110C, hits give low values 0.991 | locus YER111C, strain swi4, hits give low values 0.972 | locus YER155C, strain BEM2 (second series), hits give low values 0.955 | locus YER155C, strain BEM2, hits give low values 1.01 | locus YER167W, strain BCK2, hits give low values 1.01 | locus YFR010W, strain ubp6, hits give low values 0.973 | locus YGL078C, strain dbp3, hits give low values 0.99 | locus YGL086W, strain mad1, hits give low values 1 | locus YGL167C, strain pmr1, hits give low values 0.974 | locus YGL173C, strain kem1, hits give low values 0.971 | locus YGL227W, strain vid30, hits give low values 0.988 | locus YGL240W, strain doc1, hits give low values 0.965 | locus YGL248W, strain PDE1, hits give low values 1.01 | locus YGL253W, strain hxk2, hits give low values 1.01 | locus YGR078C, strain PAC10, hits give low values 1.02 | locus YGR135W, strain pre9, hits give low values 0.982 | locus YGR229C, strain SMI1, hits give low values 1.02 | locus YGR252W, strain gcn5, hits give low values 0.975 | locus YHR013C, strain ard1, hits give low values 0.964 | locus YHR027C, strain rpn1, hits give low values 1 | locus YHR030C, strain SLT2, hits give low values 1.01 and 1.03 | locus YHR079C, strain IRE1 (second series), hits give low values 0.982 | locus YHR079C, strain IRE1, hits give low values 1.03 | locus YHR094C, strain hxt1, hits give low values 0.99 | locus YHR129C, strain ARP1, hits give low values 1.01 | locus YHR142W, strain chs7, hits give low values 0.981 | locus YHR200W, strain rpn10, hits give low values 0.99 | locus YIL066C, strain RNR3, hits give low values 1.02 | locus YIL073C, strain SPO22, hits give low values 1.01 | locus YIL125W, strain kgd1, hits give low values 0.997 | locus YIR030C, strain dcg1, hits give low values 0.994 | locus YJL092W, strain hpr5, hits give low values 0.969 | locus YJL095W, strain BCK1 (second series), hits give low values 0.984 | locus YJL095W, strain BCK1, hits give low values 1.01 and 1.03 | locus YJL115W, strain asf1, hits give low values 0.967 | locus YJL129C, strain trk1, hits give low values 0.98 | locus YJL134W, strain LCB3, hits give low values 1.01 | locus YJL154C, strain vps35, hits give low values 0.979 | locus YJL164C, strain tpk1, hits give low values 1 | locus YJL166W, strain qcr8, hits give low values 0.924 | locus YJL168C, strain set2, hits give low values 0.984 | locus YJL187C, strain SWE1 (second series), hits give low values 1.01 | locus YJL187C, strain SWE1, hits give low values 0.982 | locus YJR043C, strain POL32, hits give low values 1.01 | locus YJR066W, strain TOR1, hits give low values 0.986
